In the library only some 0.45% were active in any assay of this set; here they are far more common.
sEH act: increases human soluble epoxide hydrolase activity | purified human sEH enzymatic activity, activator screen | P34913 | hit rate 0.04% among 91,000 | activation, % at 2 µM; in the data active = activation above about 37%
Smad3 FoxH1 inh: blocks human Smad3 binding to FoxH1 peptide; hit rate 0.29% among 88,000; TR-FRET Smad3/Dy647-FoxH1 peptide binding, europium anti-His; P84022; inhibition, % at 25 µM;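 active = compounds that reduce the energy-transfer binding signal between the protein and its labelled peptide by more than half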
Target sequence (P84022 whole entry, looked up): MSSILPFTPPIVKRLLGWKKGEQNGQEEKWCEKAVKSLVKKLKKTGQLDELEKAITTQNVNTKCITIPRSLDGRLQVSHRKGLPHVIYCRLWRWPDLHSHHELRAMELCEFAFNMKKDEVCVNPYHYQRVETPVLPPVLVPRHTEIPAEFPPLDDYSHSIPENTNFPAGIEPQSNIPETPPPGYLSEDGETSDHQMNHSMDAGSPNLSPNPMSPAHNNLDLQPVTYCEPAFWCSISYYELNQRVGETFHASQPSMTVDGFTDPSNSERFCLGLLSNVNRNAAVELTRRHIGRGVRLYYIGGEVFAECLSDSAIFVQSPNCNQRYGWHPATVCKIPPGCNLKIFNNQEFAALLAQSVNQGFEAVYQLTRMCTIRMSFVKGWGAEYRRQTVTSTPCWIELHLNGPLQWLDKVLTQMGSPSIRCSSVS
sEH inhibitor: inhibitors of human soluble epoxide hydrolase. recombinant human sEH enzymatic activity assay. inhibition, % at 2 µM. hit rate 0.34% among 91,000. AID 707; in the data active = inhibition above about 80%
A number is an active result; - = inactive; . = not tested or not shown; [ ] = remark or other dose.

SMILES	sEH act	Smad3 FoxH1 inh	sEH inhibitor
c1ccc2c(c1)-c1nc3ccccc3cc1[C@@H]2N1CCOCC1	.	-	.
CN(Cc1ccccc1)Cn1ccnc1	.	-	.
O=CNc1ccc(S(=O)(=O)NCc2ccccc2)cc1	39	-	-
Cn1cnc([N+](=O)[O-])c1Sc1nc(N)nc2c1ncn2[C@@H]1C[C@H](O)[C@@H](CO)O1	.	-	.
NS(=O)(=O)c1ccc(N=Nc2c(O)c(C(=O)O)cc3ccccc23)cc1	.	-	.
COc1ccc(NC(=O)C2CCCO2)cc1OC (stereo not drawn)	-	72	-
CN=C(N)/N=C(\N)Nc1cc2ccccc2c2ccccc12	.	-	.
O=C(NC12CC3CC(CC(C3)C1)C2)N1CC2Cc3cccc(=O)n3C(C2)C1 (stereo not drawn)	-	-	86.2
C/C(=N\NC(=O)Cc1cccn1C)c1cccc2ccccc12	-	-	82
CC1(C)COCN1COC1CCCCC1	.	-	.
C[C@@H](CCC[C@@H]1SC[C@H]2NC(=O)N[C@@H]12)C(=O)O	.	-	.
COc1ccc(NC(=O)C2CCCO2)cc1 (stereo not drawn)	-	-	-
O=c1[nH]cnc2c1ncn2[C@@H]1O[C@H](CO)[C@@H](O)[C@H]1O	.	-	.
C[C@@]12CC[C@H]3c4ccc(O)cc4CC[C@@H]3[C@H]1C/C(=N\O)[C@H]2O	.	-	.
c1ccc2c[n+](Cc3ccnc4ccccc34)ccc2c1	.	101	.
Cc1ccccc1C(O)c1ccncc1 (stereo not drawn)	-	.	-
C/C(=N\O)c1ccc2cc(Br)c3ccccc3c2c1	.	-	.
O=C1C(N2CCOCC2)=C(n2nnc3ccccc32)C(=O)c2ccccc21	-	52	-
Cc1ccccc1NC(=O)/C(=C/c1ccco1)c1ccccc1	-	-	-
CC1(C)[C@H]2CC[C@]1(C)[C@H](OC(=O)/C=C/c1ccccc1)C2	.	-	.
CCOc1ccc(C2=CS/C(=C(\C#N)c3nnc4n3CCCCC4)N2CC)cc1	-	-	-
CC(C)=C[C@H]1[C@H](COC(=O)c2cc3c(cc2Cl)OCO3)C1(C)C	.	-	.
CN(C)CCN(c1ccccn1)c1ccccn1	.	-	.
O=C1c2ccccc2C(=O)c2c1cccc2N1CCOCC1	-	.	-
C/C(=N/NC(=O)Cc1cccn1C)c1ccccc1	-	-	-
SMILES	sEH act	Smad3 FoxH1 inh	sEH inhibitor
COC(=O)c1[nH]c2cccc(OC)c2c1NC(=O)CN1CCOCC1	-	-	-
O=C(CCC1CCCCC1)NNC(=O)NC12CC3CC(CC(C3)C1)C2	-	.	83.8
O=C(NCCC1=CCCCC1)C1CCCN(S(=O)(=O)c2cnc[nH]2)C1 (stereo not drawn)	.	-	.
CCOC(=O)c1cnc(N(C)C)nc1SC(=N)N	.	-	.
O=C(Nc1cccc(C(F)(F)F)c1)N1CCC(c2nc(-c3ccc(F)cc3)no2)CC1	-	-	93.4
CCn1nc(CC(=O)Nc2ccc(-n3cnnn3)c(C)c2)c2ccccc2c1=O	-	-	93
CCC(C)c1ccc(NC(=O)c2cccs2)cc1 (stereo not drawn)	-	-	90
O=C(NCc1cccs1)C1CCC(CNS(=O)(=O)c2ccc(Br)s2)CC1 (stereo not drawn)	-	-	92.4
O=C(NC12CC3CC(CC(C3)C1)C2)N1CCN(S(=O)(=O)c2ccc(Cl)cc2)CC1	-	-	-
CCSc1nc(O)c(C2OC(=O)c3c2ccc(OC)c3OC)c(=O)n1CC (stereo not drawn)	-	84	-
O=S(=O)(NCc1ccccc1)c1ccc(Cl)cc1	-	-	-
CCCC(=O)Nn1cnc2c(c1=O)C1(CCCCC1)Cc1ccccc1-2	-	-	99.0
COc1ccc(NC(=O)C2CCCN2C(=O)Nc2ccccc2)cc1OC (stereo not drawn)	-	-	-
O=C(O)C/C(=C/c1ccco1)C(=O)O	.	-	.
Cc1cc(C2(c3cc(C)c(O)c(C(=O)O)c3)OS(=O)(=O)c3ccccc32)cc(C(=O)O)c1O	.	-	.
C[N+]1(NCC[N@+]2(C)CCc3ccccc3C2)CCCCC1	.	95	.
CC(=O)Nc1ccccc1C(=O)C(=O)Nc1cccc(F)c1	39	.	-
O=C(CCC1CCCC1)NC1CCCCC1	-	-	-
CCC(=O)N1c2ccc(S(=O)(=O)CCC(=O)NCCC3=CCCCC3)cc2CC1C (stereo not drawn)	.	-	.
O=C(Nc1ccc(Cl)cc1)N1CCC(c2nc(-c3ccccc3Cl)no2)CC1	-	-	88.2
